Results on 25 molecules are retold here after PubChem BioAssay (EPA / NIEHS).

The nature of experiment [1]: ATG_NFI_CIS: Attagene CIS-FACTORIAL HepG2 Assay for human Nuclear Factor I (NFI) (AID 2282989). The settings on record: HepG2 cis-regulatory reporter, NFI response element transcription; actives raise or lower the signal. Summed up:
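HepG2 cells transiently transfected with cis-element-driven multiplexed reporter transcription units, dosed for 24 h. Reporter mRNA quantified by RT-PCR, fluorescent labelling, HpaI digestion and capillary electrophoresis; bidirectional fit versus DMSO baseline.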

Experiment [2] has as its target Myc proto-oncogene protein (Homo sapiens) (UniProt P01106). Nature of the experiment: ATG_Myc_CIS: Attagene CIS-FACTORIAL HepG2 Assay for human Myelocytomatosis (Myc) Proto-Oncogene Transcription Factor (AID 2282990). The settings on record: HepG2, Attagene cis-reporter transcription factor activity; actives raise or lower the signal. Summed up:
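Read-out: fluorescent reporter mRNA fragments resolved by capillary electrophoresis after RT-PCR. Human HepG2 liver cells carried transfected cis-element reporter units and were dosed for 24 h. Gain or loss of signal fitted relative to DMSO baseline.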

Experiment [3] is described as follows: ATG_NRF2_ARE_CIS: Attagene CIS-FACTORIAL HepG2 Assay for human Nuclear Factor Erythroid 2 Related Factor 2 (NFR2) response to Antioxidant Response Elements (ARE) (AID 2282992).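 On AC50: reporter mRNA level measured by RT-PCR and capillary electrophoresis fluorescence.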 To be noted: HepG2 Attagene ARE/NRF2 reporter, transcription factor activity; actives raise or lower the signal. The procedure, abridged:
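Transient MRTU transfection of HepG2; 24 h compound exposure; TriZol RNA, RT with oligo(dT), PCR, 6-FAM primer extension, HpaI cut, CE. Bidirectional fit vs DMSO.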

Experiment [4] can be described thus: ATG_Oct_MLP_CIS: Attagene CIS-FACTORIAL HepG2 Assay for human Octamer-Binding Transcription Factor (Oct) (AID 2282993). The settings on record: HepG2 Attagene cis-factorial Oct reporter, mRNA; actives raise or lower the signal. The procedure, abridged: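 HepG2 cells transiently transfected with cis-promoter-driven multiplexed reporter transcription units, dosed for 24 h. Reporter mRNA quantified by RT-PCR, fluorescent labelling, HpaI digestion and capillary electrophoresis; bidirectional fits versus DMSO baseline.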

The target of experiment [5] is Cellular tumor antigen p53 (Homo sapiens) (UniProt P04637). Nature of the experiment: ATG_p53_CIS: Attagene CIS-FACTORIAL HepG2 Assay for human p53 Transcription Factor (AID 2282994). The settings on record: HepG2 p53 cis-element reporter, Attagene mRNA; actives raise or lower the signal. The procedure, abridged: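 HepG2, transient MRTU transfection (cis promoter elements, endogenous TFs); 24 h dosing; RNA isolation, RT-PCR, 6-FAM primer extension, HpaI digest, CE fluorescence; bidirectional fit vs DMSO.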
Sequence of Cellular tumor antigen p53 (Homo sapiens) (P04637 whole entry, looked up): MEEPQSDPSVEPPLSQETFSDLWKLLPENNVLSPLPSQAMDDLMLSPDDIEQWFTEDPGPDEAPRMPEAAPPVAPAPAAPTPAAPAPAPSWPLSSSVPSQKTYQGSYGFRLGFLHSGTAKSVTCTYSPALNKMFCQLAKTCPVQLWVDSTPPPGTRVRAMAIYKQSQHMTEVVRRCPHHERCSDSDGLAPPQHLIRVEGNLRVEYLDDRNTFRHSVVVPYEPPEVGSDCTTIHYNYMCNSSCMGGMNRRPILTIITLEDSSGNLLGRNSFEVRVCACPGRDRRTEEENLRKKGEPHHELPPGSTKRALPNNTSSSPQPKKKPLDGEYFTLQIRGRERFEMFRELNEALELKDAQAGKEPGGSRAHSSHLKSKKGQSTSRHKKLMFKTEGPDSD

A short description of experiment [6]: BSK_3C_TissueFactor: BioMAP Diversity Plus: 3C Assay for Tissue Factor Biomarker Activity (AID 2282997). The settings on record: BioMAP 3C HUVEC, tissue factor biomarker readout; actives raise or lower the signal. The procedure, abridged:
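Primary human umbilical vein endothelial cells in the 3C system were exposed to test chemical for 24 h, then Tissue Factor measured by ELISA. Activity was fitted bidirectionally against DMSO as negative control and baseline.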

Experiment [7] in a line: BSK_3C_uPAR: BioMAP Diversity Plus: 3C Assay for Urokinase-type plasminogen activator receptor (uPAR) Biomarker Activity (AID 2282998). To be noted: BioMAP 3C HUVEC, uPAR biomarker ELISA; actives raise or lower the signal. Summed up: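 Human umbilical vein endothelial primary cells were exposed to test chemical for 24 h. Cell-surface uPAR was then quantified by ELISA, and responses were fitted bidirectionally against DMSO as negative control and baseline.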
For orientation: ELISA stands for enzyme-linked immunosorbent assay.

Experiment [8] is described as follows: BSK_3C_VCAM1: BioMAP Diversity Plus: 3C Assay for Vascular cell adhesion molecule 1 (VCAM1) Biomarker Activity (AID 2282999). To be noted: BioMAP 3C HUVEC, VCAM1 ELISA, cytokine-stimulated; actives raise or lower the signal. The procedure, abridged: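 Human umbilical vein endothelial cells (3C system), biomarker read by ELISA 24 h after dosing; bidirectional fit against DMSO baseline. Cytotoxicity tracked by SRB total-protein staining in parallel cultures at biomarker time.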

The nature of experiment [9]: BSK_4H_Eotaxin3: BioMAP Diversity Plus: 4H Assay for Eotaxin 3 Biomarker Activity (AID 2283000).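 On outcome: CCL26 protein level quantified by ELISA in parallel with SRB cytotoxicity check.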 The settings on record: primary human endothelial cells (HUVEC); actives raise or lower the signal. Summed up: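 HUVEC, 24 h post-dose, ELISA for Eotaxin-3/CCL26. Gain or loss of signal fitted bidirectionally vs DMSO baseline.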
Experiment [10] in a line: ATG_NF_kB_CIS: Attagene CIS-FACTORIAL HepG2 Assay for human Nuclear Factor Kappa B (NF-kB) (AID 2282991). To be noted: HepG2 Attagene cis-factorial NF-kB reporter mRNA; actives raise or lower the signal. The procedure, abridged: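 Endpoint from a 52-component multiplexed HepG2 reporter panel: cis-regulated transcription units transiently transfected, 24 h dosing, reporter mRNA quantified by RT-PCR and capillary electrophoresis, scored as increase or decrease against DMSO.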

Usually AC50 stands for the midpoint of the concentration-response curve, whichever way the signal moves.

Activity calls are given as the source filed them. How the source made its calls: active means hit-call score of the fitted dose curve at least 0.9, where 1 is the maximum; inactive means score below 0.9.

Sequence of Myc proto-oncogene protein (Homo sapiens) (P01106 whole entry, looked up, the tested form may be a part): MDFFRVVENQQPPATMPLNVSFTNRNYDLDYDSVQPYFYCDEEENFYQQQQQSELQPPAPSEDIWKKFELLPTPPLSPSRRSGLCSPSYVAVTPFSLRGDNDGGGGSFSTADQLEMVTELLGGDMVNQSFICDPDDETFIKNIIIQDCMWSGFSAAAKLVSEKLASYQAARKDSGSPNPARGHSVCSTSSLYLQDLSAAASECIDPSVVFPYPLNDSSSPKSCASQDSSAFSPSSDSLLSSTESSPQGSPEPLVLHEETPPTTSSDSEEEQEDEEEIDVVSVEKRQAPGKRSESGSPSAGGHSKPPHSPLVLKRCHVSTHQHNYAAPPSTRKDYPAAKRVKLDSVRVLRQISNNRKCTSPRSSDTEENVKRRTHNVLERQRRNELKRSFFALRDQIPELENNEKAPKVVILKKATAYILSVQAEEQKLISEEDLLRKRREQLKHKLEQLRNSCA

In the case of `CCC(=O)OCc1ccccc1`, the outcome in experiment [1], in experiment [2], in experiment [3], in [4], in experiment [5] and in experiment [6] was inactive. Besides, the result in experiment [7], in [8] and in [9] was inactive.
Turning to `CCO[Si](CCCS)(OCC)OCC`, the result in experiment [1], in [2], in experiment [3], in experiment [4] and in experiment [5] was inactive.
As to `C[C@]12CC[C@H]3[C@@H](CCC4=CC(=O)CC[C@@]43C)[C@@H]1CC[C@@H]2C(=O)CO`, the molecule was called inactive in experiment [1], in experiment [2] and in [4].
Consider `O=C(O)CCCCCCCC(=O)O`, for which the call in experiment [1], in experiment [10] and in experiment [3] was inactive.
`CC(=O)[O][Al][O]C(C)=O`: the result in experiment [1], in experiment [2] and in experiment [4] was inactive.
Consider `CCCCCCCCCCCCCCCC(=O)O`, for which the molecule was called inactive in experiment [1], in experiment [2], in experiment [4] and in experiment [5].
On to `O=C=NC1CCC(CC2CCC(N=C=O)CC2)CC1` (stereo unspecified), for which the molecule was called inactive in experiment [1], in experiment [7], in experiment [8] and in [9]. The AC50 in [2] was 100 µM (active); in [6] it was 3.97 µM (active).
Consider `O=C(O)c1cccc(C(F)(F)F)c1`, for which the molecule was called inactive in experiment [1], in experiment [2] and in experiment [5].
`CC(=O)/C=C/C1=C(C)CCCC1(C)C`: the molecule was classed as inactive in experiment [1], in [2], in experiment [4], in experiment [6], in [7] and in experiment [8]. In [9], the result was inactive. In addition, the AC50 in experiment [3] is 27.7 µM (active).
Regarding `CC1=CCC2C(C1)C2(C)C` (stereo unspecified), the molecule was classed as inactive in experiment [1], in [2] and in [5]. The AC50 in experiment [3] was 48.8 µM (active).
On to `COc1ccnc(CS(=O)c2nc3cc(OC(F)F)ccc3[nH]2)c1OC` (stereo unspecified), for which the result in [1], in experiment [2] and in experiment [4] was inactive.
`CC[Si](OC(C)=O)(OC(C)=O)OC(C)=O`: the result in experiment [1], in [2], in [3], in experiment [4], in [5] and in [6] was inactive. The result in experiment [7], in experiment [8] and in experiment [9] was inactive.
For the molecule `CC(CCO)CCc1ccccc1` (stereo unspecified), the result in experiment [1], in experiment [2], in [3] and in experiment [5] was inactive.
In the case of `CCCC[n+]1ccccc1`, the molecule was called inactive in experiment [1], in [2] and in experiment [4].
Consider `CCCCCCCCC=O`, for which the outcome in experiment [1], in experiment [2], in experiment [3], in experiment [4], in experiment [5] and in experiment [6] was inactive. The outcome in experiment [7], in experiment [8] and in experiment [9] was inactive.
Turning to `O=C1CCCCCCCCCCCCCCO1`, the molecule was called inactive in experiment [1], in experiment [2] and in [5]. For the same molecule, the AC50 in experiment [3] was 74.4 µM (active); in [6], 26.5 µM (active); in [7], 20 µM (active); in [8], 17.9 µM (active); in [9], 27.3 µM (active).
Regarding `CC(C)(C)C(=O)c1ccccc1`, the outcome in experiment [1], in experiment [2], in [3] and in experiment [5] was inactive.
With `COc1nc(C)nc(N)n1`, the result in experiment [1], in [2] and in experiment [4] was inactive.
Consider `O=C[C@H](O)[C@H](O)[C@H](O)CO`, for which the molecule was called inactive in experiment [1], in experiment [2], in experiment [4] and in experiment [5].
Turning to `Nc1ccc(S(N)(=O)=O)cc1`, the call in experiment [1], in experiment [2], in [4] and in experiment [5] was inactive.
Turning to `O=C(O)c1cn(-c2ccc(F)cc2)c2cc(N3CCNCC3)c(F)cc2c1=O`, the result in experiment [1], in experiment [2], in experiment [3], in [5], in experiment [6] and in [7] was inactive. Besides, the outcome in experiment [8] and in [9] was inactive.
As to `CC1=CCC(O)(C(C)C)CC1` (stereo unspecified), the molecule was called inactive in experiment [1], in [2], in experiment [4] and in experiment [5].
In the case of `CC(C)c1ccc(C(C)C)cc1`, the molecule was called inactive in experiment [1], in experiment [2] and in [4]. Moreover, the concentration at half-maximal activity (AC50) was 158 µM (active) in [5]; 29.4 µM (active) in [6]; 31.6 µM (active) in experiment [7]; 35.3 µM (active) in experiment [8]; 36 µM (active) in experiment [9].
Consider `Cc1cc(C2(c3cc(C)c(O)cc3C)OS(=O)(=O)c3ccccc32)c(C)cc1O`, for which the outcome in experiment [1], in experiment [2], in [3], in [4], in experiment [5] and in experiment [6] was inactive. Also, the result in experiment [7], in experiment [8] and in experiment [9] was inactive.
In the case of `CCCCCCCCCC=O`, the call in experiment [1], in experiment [2], in experiment [4], in experiment [5], in [6] and in experiment [7] was inactive. The outcome in experiment [8] and in experiment [9] was inactive.
